Screens (PubChem)
PABP1 MLLE inh = blocks PAM2 peptide binding to the PABP1 MLLE domain. GST-MLLE / FITC-PAM2 fluorescence polarization. actives 0.36% (n = 360,000). P11940. inhibition, % at 20 µM; in the data active = inhibition above about 35%, passing the limit was not always enough;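 note: plate controls were DMSO wells with GST-MLLE for no effect and wells lacking GST-MLLE protein for full effect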
Target sequence (P11940 whole entry, looked up, the tested form may be a part): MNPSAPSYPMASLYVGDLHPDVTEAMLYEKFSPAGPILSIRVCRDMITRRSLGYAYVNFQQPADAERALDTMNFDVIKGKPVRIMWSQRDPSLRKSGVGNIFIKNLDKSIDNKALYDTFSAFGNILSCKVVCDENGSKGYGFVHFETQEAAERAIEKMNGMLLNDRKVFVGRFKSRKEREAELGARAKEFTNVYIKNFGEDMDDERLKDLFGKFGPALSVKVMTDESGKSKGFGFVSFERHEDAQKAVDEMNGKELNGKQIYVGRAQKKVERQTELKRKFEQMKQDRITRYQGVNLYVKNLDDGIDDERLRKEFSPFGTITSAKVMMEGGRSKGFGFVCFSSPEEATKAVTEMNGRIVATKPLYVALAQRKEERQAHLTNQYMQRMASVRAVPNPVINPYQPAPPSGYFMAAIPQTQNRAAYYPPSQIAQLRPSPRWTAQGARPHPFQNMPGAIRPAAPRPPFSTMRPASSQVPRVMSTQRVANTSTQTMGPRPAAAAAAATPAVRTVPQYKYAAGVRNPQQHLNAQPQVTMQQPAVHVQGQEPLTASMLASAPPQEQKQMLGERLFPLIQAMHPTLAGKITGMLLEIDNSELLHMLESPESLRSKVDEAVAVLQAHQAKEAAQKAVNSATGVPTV
EBV gp42 block = EBV gp42 inhibition | Q1HVG2 | Fluorescence polarization binding assay, mP read-out | inhibition, % (tested at 21.74 µM) | actives 0.42% (n = 220,000); in the data active = inhibition above about 50%
PABP polyA inh = blocks human PABP binding to poly(A) RNA; actives 1% (n = 290,000); P11940; fluorescence polarization; AID 2014; calls only at 35 µM;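 note: calls also rest on retests at 20 µM and on dose response follow-up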
MEX-5 binding = C. elegans MEX-5 TCR-2 RNA binding activity. activity score (negative = inhibition of binding), % at 10 µM. actives 0.38% (n = 300,000). MEX-5/FITC-TCR2 RNA binding, fluorescence polarization; stronger effect = lower value. AID 1832;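 active = inhibition past about -25% in most replicates, and total fluorescence under double the plate's negative control median, limit read from the data; inconclusive = replicates evenly split on the limit, or fluorescence at least double controls; inactive = too little inhibition in most replicates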;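 note: 0% = DMSO and -100% = 5 µM competing unlabeled TCR2 RNA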
eIF4H FP inh = inhibitors of RNA binding by human eIF4H. Q15056. eIF4H fluorescence polarization binding assay. inhibition, % at 35 µM. actives 0.94% (n = 290,000). AID 2012;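 note: calls also rest on retests at 20 µM and on dose response follow-up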
An asterisk follows results filed as active; i = inactive; ? = inconclusive; . = not tested or not shown; + = active, no number; ! = not active in a repeat. Rows were chosen to be rich in hits. Some 1.8% of all compounds tested hit in one or more screens of this group. Unless noted, the rule behind the calls is not given here.

SMILES	PABP1 MLLE inh	EBV gp42 block	PABP polyA inh	MEX-5 binding	eIF4H FP inh
CC1=Nc2ccc(C)cc2/C1=C/c1c(N)n2oc(C)cc2nc1=O	-44	-27	+!	-12	?
COc1cc(C2C(C#N)=C(N)N(c3cccnc3)C3=C2C(=O)CCC3)ccc1O (stereo not drawn)	0	-13	+	-5	51*
O=C(c1ccc(S(=O)(=O)N2CCCC2)cc1)N1CCCCC1	-8	.	.	0	.
c1ccc(C[n+]2csc3ccccc32)cc1	43*	-13	i	-1	-12
CCCN(CC(=O)Nc1ccccc1C)C(=O)COC(=O)CSc1ccc([N+](=O)[O-])cc1	40*	.	.	-1	.
COc1cccc(Nc2nnc(SCC3CCCCO3)s2)c1 (stereo not drawn)	-9	2	i	1	-2
CCN(CC)c1ccc(NC(=O)CSc2nc(C)cc(=O)[nH]2)cc1	10	0	i	-1	-8
COc1cc(C2Nc3cc(C)c(C)cc3NC3=C2C(=O)CC(C)(C)C3)ccc1OC(C)=O (stereo not drawn)	2	.	i	-2	2
ON/C=N/C(=S)Nc1ncc(C(F)(F)F)cc1Cl	38*	-14	i	-1	-2
CCCCOP(=O)(OCCCC)C(Nc1ccccc1)c1ccc2c(c1)OCO2 (stereo not drawn)	4	-9	+	2	+
Cc1cc(=O)n(CCc2ccccc2)c(O)c1C#N	-44	-1	i	-17	-9
COc1ccc(OC)c(CC(=O)Nc2ccc3c(c2)c(=O)n(C)n3Cc2cccc(C(F)(F)F)c2)c1	-11	.	.	.	.
CC/C(=N/Nc1ccc(Cl)cc1)c1cnnc(SC)n1	18	1	i	.	4
Cc1c(/C=N/Nc2ccc(F)cc2)c(O)n(C)c(=O)c1C#N	4	8	+	0	81
OCc1cn(-c2ccccc2)nc1-c1ccco1	18	-26	i	1	16
Cc1noc(C)c1NC(=O)N(C)C[C@H]1OCc2cnnn2CCCC(=O)N([C@H](C)CO)C[C@H]1C	0	.	.	.	.
CC(C)OC(=O)CC(=O)c1sc2nc3c(cc2c1N)CN(C)CC3	.	69*	?	-31*	?
O=C1c2cccc3cccc(c23)C(=O)N1OS(=O)(=O)c1ccc(Br)cc1	0	-20	i	0	0
COc1cccc(/C=N/Nc2nc3ccccc3n3cnnc23)c1	3	-14	+	-2	85*
CCn1c(O)c(C#N)c(C)cc1=O	13	-11	i	-2	78*
CC(C)c1nnc(SCC(=O)NCCC2=CCCCC2)n1N	42*	15	i	1	6
O=C(O)CCCN1C(=O)/C(=C\c2ccc(-c3nc4ccccc4s3)o2)SC1=S	-99	13	+	-56*	96*
O=C(/C=C/c1c(Cl)cccc1Cl)N1CCN(c2ncccn2)CC1	1	-19	i	-2	2
Cc1ccc(Sc2ncccc2COC(=O)NC(C)C)cc1	-14	-13	+	1	+
NC(=O)c1snnc1-c1ccccc1	-2	-14	i	-29*	-4
SMILES	PABP1 MLLE inh	EBV gp42 block	PABP polyA inh	MEX-5 binding	eIF4H FP inh
CC1=NN(C(=O)c2ccccc2-n2cccc2)C(O)(C(F)(F)F)C1 (stereo not drawn)	-8	0	+	1	54*
CCN1C(=O)/C(=C2\Sc3ccccc3N2CC)OC1=S	46*	-4	i	1	-1
COc1cc2[nH]c(=S)n(Cc3ccco3)c(=O)c2cc1OC	-24	-14	+	4	52*
CC1(C(=O)Nc2cnc3ccccc3c2)CCN1Cc1cc2ccccc2o1 (stereo not drawn)	-5	.	.	.	.
Cc1ccc(C(=O)Nc2cccc3ccccc23)cc1	-1	.	i	-2	4
O=C(N/N=C/c1ccccn1)c1cccc([N+](=O)[O-])c1	7	-22	i	1	8
CCOC(=O)C1=CC[C@@H](c2ccccc2)N(S(=O)(=O)c2ccc(C)cc2)[C@H]1C=C(C)C	-2	.	.	.	.
CCN(CC(=O)NCc1ccc(Cl)cc1)C(=O)/C=C/c1ccco1	-7	-5	+	-3	16*
CC(=O)c1c(N2CCN(c3ccccn3)CC2)nc(=S)n(-c2ccccc2)c1C	16	-4	+	-3	?
CC(C)CN(C(=O)CN(C)C(=O)Cc1c(F)cccc1Cl)c1c(N)n(CC(C)C)c(=O)[nH]c1=O	-5	.	.	.	.
O=C1NC2=C(C(=O)CCC2)C(c2ccccc2[N+](=O)[O-])N1 (stereo not drawn)	41*	.	+	-10	107*
O=C(NCc1ccccc1)c1cc(C2CCCCN2S(=O)(=O)c2ccccc2)on1 (stereo not drawn)	7	.	.	.	.
CCOC(=O)c1c(C)[nH]c(C(=O)N/N=C/c2cc([N+](=O)[O-])ccc2O)c1C	-15	.	i	-3	32
COC(=O)C(Nc1nccs1)(OC)C(F)(F)F (stereo not drawn)	34	60*	i	-20	34
Cc1c(C(=O)O)cccc1N1C(=O)Nc2ccccc2N1O	-11	2	i	-3	-4
CCCn1c(O)c(CN2CCCCC2)c(C)c(C#N)c1=O	29	-4	?	-51*	?
COc1ccc(NC(=O)CN2c3cccc4cccc(c34)S2(=O)=O)cc1OC	-4	.	.	.	.
O=C(CN1C(=O)c2ccccc2C1=O)C(O)CN1C(=O)c2ccccc2C1=O (stereo not drawn)	6	.	.	.	.
Cc1cc(C=O)c(C)n1-c1cccc(C(=O)O)c1	-2	4	i	-3	80*
O=C(OCCN1C(=O)c2cccc3c(N4CCOCC4)ccc(c23)C1=O)c1ccccc1Cl	5	146*	i	?	?
CCc1cccc(CC)c1NC(=O)COC(=O)c1cccc(-c2ccc(OC(C)=O)cc2)c1	-2	-8	i	-1	+
O=C(c1ccoc1)N1CCN(c2cc(-c3cccnc3)nc3cc(-c4cccc(Cl)c4)nn23)CC1	-1	.	.	.	.
COc1ccc(S(=O)(=O)N2CCOCC2)cc1NC(=O)c1cc2c(s1)CCCC2	3	-23	i	1	-6
O=C(O)Cc1c[nH]c2cccc(O)c12	-6	-9	+	-15	88*
Nc1nc(-c2ccc(Cl)cc2)nn1C(=O)c1cccs1	2	-12	+	2	?
SMILES	PABP1 MLLE inh	EBV gp42 block	PABP polyA inh	MEX-5 binding	eIF4H FP inh
CC1(C)CC(=O)C2=C(C1)NC(=O)CC2	7	.	.	.	.
CCc1c(O)nc(SCc2nc3ccccc3c(=O)[nH]2)[nH]c1=O	39*	-8	+	-1	+
Cc1ccc(S(=O)(=O)N2C[C@H]3C(=O)C[C@@H](c4ccccc4)N(S(C)(=O)=O)[C@H]3C[C@H]2c2ccccc2)cc1	13	.	.	.	.
O=C(C1=NN(c2ccccc2)C2C(=O)N(c3ccccc3Cl)C(=O)C12)c1ccccc1 (stereo not drawn)	-16	53*	i	-28*	?
CC(=O)N1CCN(C2=Nc3cccc4cccc2c34)CC1	18	28	i	-21	32
Cc1[nH]n(C(N)=S)c(=O)c1N=Nc1ccc(S(=O)(=O)N2CCCC2)cc1	42*	-14	i	-2	2
COCCNC(=O)C1CCCN(Cc2ccccc2F)CC1 (stereo not drawn)	-4	.	.	.	.
